This passage reports outcome and AC50 results from PubChem BioAssay (EPA / NIEHS).

A short description of assay [1]: CCTE_Harrill_HTTr_Viability_MCF7: CCTE's 6-hour Cell Viability Assessment for the High-Throughput Transcriptomics (HTTr) Platform, in MCF-7 cells cultured in DMEM + 10% fetal bovine serum, Harrill Lab (AID 2284010). The method, boiled down:
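MCF-7 cells in DMEM + 10% FBS, 384-well, exposed 6 h to an eight-point dilution series. Membrane integrity scored by high-content imaging of propidium iodide exclusion; bidirectional fit versus DMSO.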

A short description of assay [2]: CCTE_Harrill_HTTr_Apoptosis_MCF7: CCTE's 6-hour Apoptosis Assessment for the High-Throughput Transcriptomics (HTTr) Platform, in MCF-7 cells cultured in DMEM + 10% fetal bovine serum, Harrill Lab (AID 2284011). The method, boiled down:
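Apoptosis in MCF-7 cells grown in DMEM with 10% fetal bovine serum was scored after a six hour exposure by high content imaging of caspase-3/7 activation (CellEvent Caspase 3/7 Green), with DMSO serving as negative control and baseline.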

A short description of assay [3]: CCTE_Harrill_HTTr_CellCount_MCF7: CCTE's Cell Proliferation Assessment for the High-Throughput Transcriptomics (HTTr) Platform, Harrill Lab (AID 2284012; active means hit-call score of the fitted dose curve at least 0.9, where 1 is the maximum;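 further: cells exposed to compound for six hours; intended direction is loss of nuclei count meaning fewer cells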). The gist of the method: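 MCF7 cells exposed 6 hours to an eight-point dilution series; Hoechst-stained nuclei counted by high-content imaging. Bidirectional curve fitting against DMSO baseline.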
Assay [4] in a line: CCTE_Shafer_MEA_acute_burst_number: CCTE's Neural Acute Assay for Single-Electrode Bursts, Shafer Lab (AID 2284013). The gist of the method: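 Primary rat cortical neurons on 16-electrode MEA wells, treated on DIV 13 or 15 with compound at 0.03-40 uM. Single-electrode burst count from 40-min recordings at 37 C before and after exposure; percent change from baseline per well, DMSO negative control.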

Assay [5] in a line: CCTE_Shafer_MEA_acute_burst_duration_mean: CCTE's Neural Acute Assay for Mean Burst Duration, Shafer Lab (AID 2284014).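 Further: hits are decreases in mean burst duration relative to DMSO controls.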 The method, boiled down:
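Rat primary cortical neurons on 48-well MEA, treated at DIV 13 or 15 with 0.03-40 uM in at least 3 wells. Value is percent change in mean burst duration, comparing 40 min recordings at 37 C before and during exposure.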

Assay [6] in a line: CCTE_Shafer_MEA_acute_per_burst_spike_number_mean: CCTE's Neural Acute Assay for Average Number of Spikes Per Burst, Shafer Lab (AID 2284015).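 Further: hits are decreases in mean spikes per burst versus baseline.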 The method, boiled down: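 We recorded spontaneous network firing of rat cortical neurons for 40 min before and 40 min during exposure to compound at 0.03-40 uM, at 37 C. Spikes were detected adaptively at 8x rms noise, and the change in average spikes per burst was fitted against DMSO.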

A short description of assay [7]: CCTE_Shafer_MEA_acute_interburst_interval_mean: CCTE's Neural Acute Assay for Mean Interburst Interval, Shafer Lab (AID 2284016).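 Further: percent change of mean interburst interval versus each well's own pre-dose baseline; curves fitted for decrease in interburst interval relative to DMSO.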 The gist of the method: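 MEA recording of spontaneous network bursting in primary rat cortical cultures; mean interburst interval was compared before and after a 40-min compound exposure (0.03-40 uM) and expressed as percent change, relative to DMSO.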

Assay [8] is described as follows: CCTE_Shafer_MEA_acute_burst_percentage_mean: CCTE's Neural Acute Assay for Percentage of Spikes in a Burst, Shafer Lab (AID 2284017).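 On AC50: curve fitted for loss of signal so potency reflects decreased burst percentage.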 The method, boiled down:
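Compounds were tested at 0.03-40 uM on primary rat cortical neuron networks grown over microelectrodes, with at least three wells per compound. Spontaneous firing was recorded for 40 min before and 40 min after dosing, and the change in burst percentage was computed per well.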

Assay [9] can be described thus: CCTE_Shafer_MEA_acute_per_network_burst_spike_number_mean: CCTE's Neural Acute Assay for Average Number of Spikes in a Network Burst, Shafer Lab (AID 2284019). The gist of the method: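 Rat primary cortical neurons on 48-well MEA at DIV 13 or 15, 37 C; compounds 0.03-40 uM, at least three wells each. 40-min baseline then 40-min exposure recording; percent change in mean spikes per network burst.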

Assay [10] in a line: CCTE_Shafer_MEA_acute_per_network_burst_spike_number_std: CCTE's Neural Acute Assay for Standard Deviation of Number of Spikes in a Network Burst, Shafer Lab (AID 2284020).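 Further: fitted for decrease in spike-number SD versus DMSO so actives lower it.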 The method, boiled down: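 Rat primary cortical neurons on 48-well MEA (16 electrodes/well), treated DIV 13 or 15 at 0.03-40 uM, ≥3 wells per compound. 40 min recordings at 37 C before and after dosing; value is percent change in network-burst spike-number SD, negative direction vs DMSO.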

Assay [11] is described as follows: CCTE_Shafer_MEA_acute_per_network_burst_electrodes_number_mean: CCTE's Neural Acute Assay for Mean Number of Electrodes in a Network Burst, Shafer Lab (AID 2284021).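 Further: curves fitted for decreases only so hits reduce electrodes per burst.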 The method, boiled down: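 Percent change from baseline in average electrode count per network burst, rat cortical cultures on 48-well MEAs; 40-min recordings each side of exposure, DIV 13 or 15; threshold 8x rms noise; DMSO as negative control.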

A short description of assay [12]: CCTE_Shafer_MEA_acute_network_burst_percentage: CCTE's Neural Acute Assay for Percentage of Network Bursts, Shafer Lab (AID 2284022).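 Further: curves fitted for loss so actives lower network burst percentage.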 The method, boiled down: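 On DIV 13 or 15, at least three wells of rat cortical neurons per compound are dosed at 0.03-40 uM. Spontaneous firing is detected at 8x rms noise for 40 min before and after dosing at 37 C. The percent change in network-burst spike share is reported.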

Assay [13] in a line: CCTE_Shafer_MEA_acute_cross_correlation_area: CCTE's Neural Acute Assay for Area of Cross Correlation, Shafer Lab (AID 2284024).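 Further: area under pooled inter-electrode spike cross-correlation near zero lag as percent change from own baseline; curves fitted for loss of cross-correlation area so actives lower synchrony.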 The gist of the method: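 Extracellular recordings from cultured rat cortical neurons measure network synchrony as cross-correlation area; each well's post-compound value (0.03-40 uM, 40 min) is compared with its own 40 min baseline to give percent change.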

Assay [14] in a line: CCTE_Shafer_MEA_acute_cross_correlation_HWHM: CCTE's Neural Acute Assay for Cross Correlation at Half Width at Half Maximum, Shafer Lab (AID 2284026).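 Further: percent change per well from pre-dose baseline in spike cross-correlogram half width; hits are a decrease in cross-correlogram half width relative to DMSO.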 The method, boiled down: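 Percent change in cross-correlogram half width at half maximum, narrower meaning more synchrony, was derived per well from paired 40-min recordings before and during exposure to 0.03-40 uM compound in rat cortical cultures at 37 C.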

A short description of assay [15]: CCTE_Shafer_MEA_acute_synchrony_index: CCTE's Neural Acute Assay for Synchrony, Shafer Lab (AID 2284027).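 Further: network synchrony index of spontaneous spiking in primary rat cortical neurons on MEAs; fitted for loss of signal so actives lower synchrony relative to DMSO.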 The gist of the method:
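Primary rat cortical neurons on 48-well MEAs, dosed at 0.03–40 uM on DIV 13 or 15. Spikes are recorded for 40 min at 37C before and after exposure, and synchrony index (0–1) is expressed as percent change from baseline per well.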

The nature of assay [16]: CCTE_Deisenroth_AIME_384WELL_CTox_Active: Cytotoxicity Assessment (CTOX) in CCTE's 384-well Estrogen Receptor Transactivation Assay with AIME metabolic competence (metabolism positive), Deisenroth Lab (AID 2284037; active means hit-call score of the fitted dose curve at least 0.9, where 1 is the maximum;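 further: chemicals first conditioned 2 h by alginate-bound induced rat liver S9 before cells; activity means signal loss indicating cell death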). The method, boiled down:
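Chemicals pre-incubated 2 hours with alginate-immobilised phenobarbital/beta-naphthoflavone-induced male Sprague Dawley rat liver S9, then conditioned medium applied 24 hour to VM7Luc4E2 cells. Viability by fluorogenic protease substrate; 10-point series 0.002 - 200 uM.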

For assay [17], the target named is Estrogen receptor (Homo sapiens) (UniProt P03372). The experiment in a line: CCTE_Deisenroth_AIME_384WELL_LUC_Active: CCTE's 384-well Estrogen Receptor Transactivation Assay with AIME metabolic competence (ERTA luciferase; metabolism positive), Deisenroth Lab (AID 2284030; active means hit-call score of the fitted dose curve at least 0.9, where 1 is the maximum). The method, boiled down: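 Estrogenic luciferase signal in VM7Luc4E2 cells is measured at 24 hour, after chemicals have been preconditioned 2 hours with PB/BNF-induced rat hepatic S9 in alginate. Gain of signal is fitted relative to 17beta-estradiol, across 0.002 - 200 uM.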

Assay [18] in a line: CCTE_Shafer_MEA_dev_per_burst_spike_percent: CCTE's Neural Network Formation Assay for Percent of Spikes in a Burst, Shafer Lab (AID 2284032). The method, boiled down: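 Rat primary cortical neurons on 16-electrode MEA wells, dosed from plating day 0 for 12 days with renewal on DIV 5 and 9; spikes-in-bursts percentage averaged over bursting electrodes, collapsed as AUC across days 5, 7, 9, 12; loss direction versus DMSO.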

Structures are written as SMILES. Inconclusive results are not listed. Activity calls are given as the source filed them. How the source made its calls, unless noted: active means hit-call score of the fitted dose curve at least 0.9, where 1 is the maximum; inactive means score below 0.9.

Usually AC50 stands for the concentration giving half of the maximal activity seen.

Sequence of Estrogen receptor (Homo sapiens) (P03372 whole entry, looked up): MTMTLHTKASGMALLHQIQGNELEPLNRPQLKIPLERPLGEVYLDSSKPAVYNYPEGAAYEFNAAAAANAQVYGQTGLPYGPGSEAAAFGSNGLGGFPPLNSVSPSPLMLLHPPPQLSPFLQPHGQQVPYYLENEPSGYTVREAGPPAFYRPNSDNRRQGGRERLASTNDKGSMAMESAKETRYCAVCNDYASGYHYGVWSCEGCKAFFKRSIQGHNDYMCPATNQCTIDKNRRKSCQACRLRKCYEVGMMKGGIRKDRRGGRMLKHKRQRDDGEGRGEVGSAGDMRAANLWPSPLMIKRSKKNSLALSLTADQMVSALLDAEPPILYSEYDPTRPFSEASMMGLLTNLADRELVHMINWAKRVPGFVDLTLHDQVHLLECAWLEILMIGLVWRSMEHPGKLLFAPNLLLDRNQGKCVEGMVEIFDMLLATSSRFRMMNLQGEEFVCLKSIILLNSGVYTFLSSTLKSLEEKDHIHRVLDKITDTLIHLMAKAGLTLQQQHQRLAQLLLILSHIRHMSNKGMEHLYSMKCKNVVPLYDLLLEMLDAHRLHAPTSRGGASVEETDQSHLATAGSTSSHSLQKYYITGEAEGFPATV

With `CCOC(=O)c1ccc(C2CCC(NC[C@H](O)COc3ccc(O)c(NS(C)(=O)=O)c3)CC2)cc1` (some centres undefined), the result in assay [1], in [2], in [3], in [4], in [5] and in [6] was inactive. For the same compound, the compound was called inactive in assay [7], in [9], in assay [10], in assay [11], in [12] and in assay [13]. Besides, in [14], the result was inactive. For the same compound, the values for the AC50 in assay [8], in [15] and in [16] were 30.2 µM (active), 28.8 µM (active) and 100 µM (active), respectively.
Take `Oc1ccc2c(c1)-c1ccccc1C2`: the outcome in assay [1], in assay [2] and in assay [16] was inactive.
Consider `CCN(C(=O)c1cc(C)cc(OC[C@H](C)Nc2ccncc2)c1)C(C)C`, for which the outcome in [1], in assay [2], in [3] and in assay [16] was inactive.
`CC(=O)OCCC(C)C`: the result in assay [1], in assay [2] and in assay [16] was inactive.
Turning to `COc1ccc2sc(C(=O)Nc3nnn[nH]3)c(OC(C)C)c2c1`, the outcome in assay [1], in [2], in assay [3], in assay [4], in assay [5] and in [6] was inactive. Besides, the outcome in assay [7], in assay [8], in assay [9], in assay [10], in assay [11] and in assay [12] was inactive. The result in [13], in assay [14], in assay [15] and in [17] was inactive. Moreover, the AC50 in assay [16] was 45 µM (active).
On to `C1=CCCC=CCCC=CCC1`, for which the outcome in [1] and in assay [3] was inactive.
For `CC[C@H]1OC(=O)[C@H](C)[C@@H](O[C@H]2C[C@@](C)(OC)[C@@H](O)[C@H](C)O2)[C@H](C)[C@@H](O[C@@H]2O[C@H](C)C[C@H](N(C)C)[C@H]2O)[C@](C)(O)C[C@@H](C)C(=O)[C@H](C)[C@@H](O)[C@]1(C)O`, the outcome in assay [1], in assay [2], in [3], in assay [4], in assay [5] and in [6] was inactive. Further, the result in [7], in assay [8], in [9], in assay [10], in [11] and in assay [12] was inactive. Moreover, the result in assay [13], in assay [14], in [15] and in assay [18] was inactive.
Turning to `O=C(O)c1cccc(N(Cc2cccnc2)c2ccc(OC(F)F)c(OC(F)F)c2)c1`, the outcome in assay [1] and in assay [3] was inactive.
In the case of `CCCN(C1CCN(C(=O)C2CCNCC2)CC1)[C@@H]1CCc2ccc(OC)cc2C1`, the result in assay [1], in [2], in [3], in assay [4], in [5] and in assay [6] was inactive. In addition, the compound was classed as inactive in assay [7], in [9], in [10], in assay [13], in [14] and in assay [16]. The AC50 in [8] was 11.3 µM (active); in assay [11], 5 µM (active); in assay [12], 7.55 µM (active); in [15], 17.7 µM (active).
